About 860 (78%) of roughly 1,100 compounds were called active. Inconclusive results (about 19%) are left out. The call rests on the fitted dose curve; in most records, active means well fitted activation curve with a large enough effect; inconclusive means small, poorly fitted or top-dose-only effect; inactive means flat fitted curve, though single readings scatter. The set was probably picked from earlier hits. This is one part of the list.
Potency means the concentration at half of the fitted maximal effect.

The experiment in a line: qHTS of Nrf2 Activators: Hit Validation in Primary Assay. Further: nearly all actives have a fitted effect of over 70% in size. The note with it: Nrf2/ARE reporter cell assay; Potency: activation; series mostly up to 46.1 µM. From the text:
Many diseases have some form of oxidative stress injury and ties to inflammation, causing a host of problems for the patient. The antioxidant response element (ARE) plays an important role in alleviating the harmful effects of oxidative stress. The antioxidant response element (ARE) is a transcriptional regulatory element involved in the activation of genes coding for a number of antioxidant proteins and detoxifying enzymes. These enzymes work in concert to protect tissues from oxidative insults and chemical toxicities in human hepatocytes and immune cells. The protective effects of ARE activation are primarily triggered through Nrf2 (NF-E2-related factor) binding to and activating AREs. It is known that Nrf2 controls the production of over 250 antioxidant and detoxification proteins (Hu et al., 2006), thereby protecting tissues by increasing cellular antioxidant content and suppressing inflammatory signaling pathways. The transcription factor Nrf2 is a central link between oxidative chemicals, such as phenolic antioxidants and electrophilic compounds, and the activation of ARE. Nrf2 levels are constitutively low as a consequence of its interaction with Keap1, which targets its degradation (Zipper and Mulcahy, 2002). Electrophiles react with key cysteine residues in Keap1, releasing Nrf2 and allowing its translocation to the nucleus. Once within the nucleus, Nrf2 complexes with coactivators such as p300, and binds to the AREs to induce gene transcription of cytoprotective enzymes, resulting in the prevention of toxicity. Activation of Nrf2 protects tissues by increasing cellular antioxidant content and suppressing inflammatory signaling pathways. Identifying novel and potent Nrf2 activators by using the AREc32 cell line to detect ARE activation by small molecules will lead to the identification and development of probes to study protective pathways in multiple tissues. These specific probes are essential to study the ARE pathway, and eventually to determine whether this pathway does activate genes that could protect against a host of diseases, including cardiovascular diseases, obesity, diabetes, Alzheimer's, and Parkinson's disease.
This project's aim is to identify novel and potent Nrf2 activators by using the AREc32 cell line to detect ARE activation by small molecules, which will lead to the identification and development of probes to study the ARE pathway.
NIH Chemical Genomics Center [NCGC]
NIH Molecular Libraries Probe Centers Network [MLPCN]
Assay Submitter (PI): Curtis Klaassen, University of Kansas Medical Center
Quantification of ARE activation after compound treatment was measured by the Steady-Glo Luciferase (R) assay system (Promega) in AREc32_fluc stable cells. The Steady-Glo reagent acts by cell lysis and generation of a luminescent signal proportional to ARE activation, through the luciferase reporter in the AREc32 stable cell line. AREc32_fluc cells were harvested from T225 flask and resuspended in phenol red free OPTI-MEM medium with 5% FBS. Then 5 microL of 200,000 cells/mL resuspended cells were dispensed into each well of white, solid bottom, 1536-well tissue culture-treated plates using a Multidrop Combi dispenser. After overnight culture at 37 degrees C with 5% CO2, a total of 23 nL of compounds at 5 selected concentrations from the MLSMR/Sytravon or positive control (40 uM stock of CDDO-IM and 2 mM of tBHQ) in DMSO was transferred to each well of the assay plate using a pintool (Kalypsys, San Diego, CA), and the plates were further incubated at 37 degrees C with 5% CO2 for 24 hours. After that, 2 microL of Steady Glo luminescent substrate mix (Promega) was added to each well. The plate was incubated at room temperature for 30 minutes. The plates were measured on a ViewLux plate reader (PerkinElmer) with clear filter.
(In general: In qHTS, concentration-response curves come from the screen itself.)
On to `C#CCOc1ccc(/C=C2\SC(=S)N(Cc3cccnc3)C2=O)cc1`, for which the Potency was 4.61 µM (active).
For `COc1ccc(Cl)cc1NC(=O)c1cc(C)no1`, the Potency was 10.3 µM (active).
For the molecule `CCCn1c(-c2cccs2)nc2nc3ccccc3nc21`, the Potency is 1.84 µM (active).
Turning to `Cc1ccc(S(=O)(=O)c2nc(S(C)(=O)=O)sc2N2CC(C)OC(C)C2)cc1` (stereo not given), the Potency was 18.4 µM (active).
In the case of `COC(=O)C1=C(C)N(c2ccc(Br)cc2)C(=O)/C1=C\c1ccco1`, the Potency was 18.4 µM (active).
As to `COc1ccc(NC(=O)CSc2ccc(-c3ccco3)nn2)cc1OC`, the Potency is 5.17 µM (active).
In the case of `O=C(Nc1ncnc2sc3c(c12)CCC3)c1ccco1`, the Potency is 0.291 µM (active).
Take `Cc1csc(NC(=S)NC(=O)c2ccccc2)n1`: the Potency is 11.6 µM (active).
Under `CN(C)c1oc(/C=C/c2ccccc2)nc1C#N` stands 3.26 µM (active); under `O=C(Nc1ccccc1)c1cc([N+](=O)[O-])ccc1Cl`, 1.46 µM (active).
With `CCn1c(/C=C/c2ccccc2)nc2ccccc2c1=O`, the Potency was 4.11 µM (active).
As for `O=C1C(=Cc2cccc(F)c2)Cc2ccccc21`, the Potency was 13 µM (active).
The figure for `Cc1ccc(S(=O)(=O)c2cc3ccccc3oc2=O)cc1` is 8.2 µM (active); for `CC(/C=N/NC(=O)Cc1cccn1C)=C\c1ccco1` it is 1.46 µM (active); for `Cc1ccc([N+](=O)[O-])cc1NC(=O)c1ccccc1` it is 7.31 µM (active).
Regarding `FC(F)(F)c1cc(-c2ccco2)nc(-n2nnc3ccccc32)n1`, the Potency was 2.59 µM (active).
The figure for `CC(=O)NCCNc1nc2cc(-c3cscc3C)sc2c(=O)n1C` is 1.3 µM (active); for `S=c1[nH]nc(-c2ccco2)n1/N=C/c1cccc(Cl)c1Cl` it is 10.3 µM (active); for `CCOC(=O)c1cnc(-c2ccccc2)nc1-c1ccccc1` it is 9.2 µM (active).
Regarding `O=C1C=C(C#Cc2ccccc2)C[C@@H](c2ccc(F)cc2)C1`, the Potency is 11.6 µM (active).
Under `Cc1cc(C)c(C#N)c(SCC(=O)c2ccccc2)n1` stands 14.6 µM (active).
Under `O=C(/C=C/c1ccco1)Nc1ccc(Cl)c(-c2nc3cc(Cl)ccc3o2)c1` stands 1.16 µM (active).
Take `Clc1ccc2nc(-c3ccco3)c(Cc3ccccc3)n2c1`: the Potency is 23.1 µM (active).
For `Clc1nnc(NN=C2CCCC2)c2ccccc12`, the Potency is 4.61 µM (active).
Under `CCc1cc2c(NCc3ccco3)ncnc2s1` stands 3.66 µM (active).
The figure for `O=C(Oc1ccccc1/C=C\C(=O)c1cc2ccccc2o1)c1ccccc1` is 4.61 µM (active).
With `O=C(CN1CCCCC1)Nc1nnc(-c2ccccc2)s1`, the Potency was 5.8 µM (active).
Turning to `CC(=O)c1ccccc1NC(=O)COC(=O)/C=C/c1ccc(C)o1`, the Potency is 3.66 µM (active).
The figure for `Nc1ccc(S(=O)(=O)Nc2nccc(/C=C/c3cccc(Br)c3)n2)cc1` is 3.26 µM (active); for `O=[N+]([O-])c1cccc(C=NN=Cc2ccccc2O)c1` it is 8.2 µM (active).
Under `Cc1nnc(NC(=O)/C=C/c2ccco2)s1` stands 8.2 µM (active).
As to `N#CC1=C(N)Oc2c(ccc3ccccc23)C1c1ccsc1` (stereo not given), the Potency result is “inactive”.
For the molecule `CN(N=Cc1ccccc1O)c1ccc2ccccc2n1`, the Potency was 2.91 µM (active).
Under `COc1ccccc1Cc1c(-c2ccco2)nc2c3ccccc3ccn12` stands 7.31 µM (active).
As for `COc1ccccc1NC(=O)c1ccc(Cl)c(S(=O)(=O)NCc2ccco2)c1`, the Potency was 10.3 µM (active).
Regarding `CCOc1ncccc1C(=O)NNC(=O)c1ccc(NS(=O)(=O)c2cccs2)cc1`, the Potency was 2.59 µM (active).
Consider `Cc1cccc(C)c1NC(=S)NC(=O)c1cccc(Cl)c1`, for which the Potency is 3.26 µM (active).
Regarding `Clc1ccccc1C=NNc1ccccn1`, the Potency is 2.31 µM (active).
The figure for `Nc1ccccc1C=C1Cc2ccccc2C1=O` is 3.66 µM (active); for `O=C(Nc1nnc(-c2ccccc2F)s1)C1CCCO1` (stereo not given) it is 7.31 µM (active); for `COc1ccc(-c2cc3ccccc3oc2=O)cc1NC(=O)c1ccc([N+](=O)[O-])o1` it is 3.26 µM (active).
The figure for `COc1ccc(C2CC(c3cccs3)=Nc3ccccc3S2)cc1OC` (stereo not given) is 20.6 µM (active); for `Cc1ccc([N+](=O)[O-])cc1NC(=O)c1ccc(C(C)(C)C)cc1` it is 4.61 µM (active).
Under `Cc1ccc(C(=O)OCc2c(C)noc2C)cc1NC(=O)c1ccco1` stands 4.11 µM (active).
In the case of `COC(=O)c1ccc2nc(-c3ccco3)c(Cc3cccc(Cl)c3)n2c1`, the Potency was 23.1 µM (active).
The figure for `O=[N+]([O-])c1cccc(-c2nc(-c3ccccn3)no2)c1` is 2.06 µM (active).
Under `Cc1cc(=O)oc2cc(NC(=O)c3ccccc3Cl)ccc12` stands 2.91 µM (active); under `O=C(/C=C/c1ccc(-c2ccccc2[N+](=O)[O-])o1)c1ccc(Br)cc1`, 1.84 µM (active).
Turning to `O=C(NCc1ccccc1)c1c(Cl)nc(Cl)c(Cl)c1Cl`, the Potency is 2.91 µM (active).
For `N=c1n(CCN2CCOCC2)c2ccccc2n1CC(=O)c1cccc([N+](=O)[O-])c1`, the Potency was 2.91 µM (active).

The values above are taken from PubChem BioAssay AID651593 (National Center for Advancing Translational Sciences (NCATS), 2012).
